# Values of other authors in PubChem BioAssay AID977608.
# Screen size: about 4,300 compounds; about 4,300 (100%) were called active. The limit is not given here; nearly all actives have IC50 up to about 1400 µM. The set was probably picked from earlier hits. The list shows a part of the results.
# Test: protein-ligand inhibition affinities from structures – PDB-derived complexes (AID 977608)
compound,measurement,setting,value
Cn1ncnc1[C@H]1c2n[nH]c(=O)c3cc(F)cc(c23)N[C@@H]1c1ccc(F)cc1,IC50,"literature IC50, protein: Poly [ADP-ribose] polymerase 1 PARP1, PDB entry 4pjt",0.00057 µM (active)
NC(=O)c1sc(Nc2ccccc2)nc1N,IC50,"literature IC50, protein: Cyclin-dependent kinase 2, PDB entry 3rzb",100 µM (active)
Nc1nc(Nc2cccc(S(N)(=O)=O)c2)sc1C(=O)c1ccccc1,IC50,"literature IC50, protein: Cyclin-dependent kinase 2, PDB entry 3rni",6.7 µM (active)
CS(=O)(=O)c1ccc(C(=O)Nc2cccc(-c3cn4ccnc4c(Nc4ccc(C(=O)N5CCOCC5)cc4)n3)c2)cc1,IC50,"literature IC50, protein: Tyrosine-protein kinase BTK, PDB entry 4ot6",1.2 µM (active)
O=C(Nc1ccc2[nH]nc(-c3ccncc3)c2c1)[C@@H]1CCN(CC(=O)N2CCN(c3ccc(-c4ncccn4)cc3)CC2)C1,IC50,"literature IC50, protein: Haspin, PDB entry 4qtc",0.398 µM (active)
same,IC50,"literature IC50, protein: Mitogen-activated protein kinase 8 JNK1, PDB entry 4qtd",1.08 µM (active)
O=C1NC(=Nc2ccccc2)N=C1Cc1ccc2c(c1)OCO2,IC50,"literature IC50, protein: Serine/threonine-protein kinase pim-1, PDB entry 4gw8",0.88 µM (active)
C/C=C\CCC[C@H](C(=O)N1CCC[C@H]1C(=O)OC)N(C)C(=O)[C@H](C)NC(=O)[C@H](CC(C)C)NC(=O)C[C@H](O)[C@H](Cc1ccccc1)NC(=O)c1cc(NS(C)(=O)=O)cc(C(=O)N[C@H](C)c2ccccc2)c1,IC50,"literature IC50, protein: Beta-secretase 1 (K75A,E77A mutation), PDB entry 4dvf",0.128 µM (active)
O=C(O)c1cc2ccccc2o1,IC50,"literature IC50, protein: Adenylate cyclase type 10 hsolAC, PDB entry 4oyp",1000 µM (active)
CCc1nc(N)nc(N)c1-c1ccc2c(c1)N(CCNC(C)=O)C(=O)C(C)(C)O2,IC50,"literature IC50, protein: human Renin, PDB entry 2g1r",0.02 µM (active)
C[C@H](N[C@@H](CCc1ccccc1)C(=O)O)C(=O)N1CC=C[C@H]1C(=O)O,IC50,"literature IC50, protein: HUMAN TESTICULAR ANGIOTENSIN I-CONVERTING ENZYME, PDB entry 1uze",0.00127 µM (active)
NC[C@@](O)(c1ccc(Cl)cc1)c1ccc(-c2cn[nH]c2)cc1,IC50,"literature IC50, protein: CAMP-DEPENDENT PROTEIN KINASE CATALYTIC SUBUNIT ALPHA, PDB entry 4axa",0.01 µM (active)
NC1NC(=O)c2[nH]cnc2N1 (stereo not given),IC50,"literature IC50, protein: human Purine nucleoside phosphorylase, PDB entry 1v2h",5 µM (active)
CC(=O)N[C@H]1[C@H]([C@H](O)[C@H](O)CO)O[C@@H](C(=O)O)C[C@@H]1NC(N)N,IC50,"literature IC50, protein: Neuraminidase, PDB entry 4mwr",0.00041 µM (active)
same,IC50,"literature IC50, protein: Neuraminidase, PDB entry 4mwx",0.0757 µM (active)
CO[C@@H]([C@@H]1O[C@H](C(=O)O)C[C@H](NC(N)N)[C@H]1NC(C)=O)[C@H](O)CO,IC50,"literature IC50, protein: Neuraminidase, PDB entry 4mwu",0.00324 µM (active)
same,IC50,"literature IC50, protein: Neuraminidase, PDB entry 4mwy",0.0896 µM (active)
CO[C@@H]([C@@H]1OC(C(=O)O)=C[C@H](NC(N)N)[C@H]1NC(C)=O)[C@H](O)CO,IC50,"literature IC50, protein: Neuraminidase, PDB entry 4hzw",0.00131 µM (active)
CC(C)[C@H](NC(=O)CCc1ccccc1)[P+](O)(O)C[C@@H](CCCCCN)C(=O)O,IC50,"literature IC50, protein: Carboxypeptidase B, PDB entry 3wc7",0.0055 µM (active)
Nc1c2ncn3c2nc[n+]1[C@@H]1C[C@H](CO[P+](O)(O)O[P+](O)(O)OC[C@H]2O[C@@H]3[C@H](O)[C@@H]2O)[C@@H](O)[C@H]1O,IC50,"literature IC50, protein: ADP-ribosyl cyclase 1, PDB entry 3u4i",129 µM (active)
Nc1[nH]c2c(=O)n3cnc2[n+]1[C@@H]1O[C@H](CO[P+](O)(O)O[P+](O)(O)OC[C@H]2O[C@@H]3[C@H](O)[C@@H]2O)[C@@H](O)[C@H]1O,IC50,"literature IC50, protein: ADP-ribosyl cyclase 1, PDB entry 3u4h",56 µM (active)
C/C(=C\CO[P+](O)(O)O[P+](O)(O)O)CN,IC50,"literature IC50, protein: 4-hydroxy-3-methylbut-2-enyl diphosphate reductase, PDB entry 4h4d",0.15 µM (active)
C/C(=C\CO[P+](O)(O)O[P+](O)(O)O)CS,IC50,"literature IC50, protein: 4-hydroxy-3-methylbut-2-enyl diphosphate reductase, PDB entry 4h4e",0.21 µM (active)
C[C@]1(c2cc(NC(=O)c3ccc(C#N)cn3)ccc2F)NC(N)O[C@H](C(F)(F)F)[C@@H]1F (stereo not given in full),IC50,"literature IC50, protein: Beta-secretase 1, PDB entry 4j1k",0.013 µM (active)
C[C@]1(c2cc(NC(=O)c3ccc(C#N)cn3)ccc2F)NC(N)O[C@@H](C(F)(F)F)[C@@H]1F (stereo not given in full),IC50,"literature IC50, protein: Beta-secretase 1, PDB entry 4j1i",0.04 µM (active)
O=C(CCc1cc(C(=O)c2cccc(F)c2)c[nH]1)C[C@@H](O)C(=O)O,IC50,"literature IC50, protein: DNA nucleotidylexotransferase, Tdt core, PDB entry 4iqt",0.78 µM (active)
CC(=O)O[C@]1(C(C)=O)CC[C@H]2[C@@H]3CCC4=CC(=O)CCC4=C3[C@@H](c3ccc(N(C)C)cc3)C[C@@]21C,IC50,"literature IC50, protein: Progesterone receptor, PDB entry 4oar",3.8e-05 µM (active)
CC(C)C1=CC2=CC(=O)[C@H]3C(C)(C)CCC[C@]3(C)C2=C(O)C1=O,IC50,"literature IC50, protein: Farnesyl pyrophosphate synthase HsFPPS-11, PDB entry 4p0x",1.2 µM (active)
O=C1N=CN2NC(Sc3ccc(F)cc3F)=CC=C2C1c1c(Cl)cccc1Cl (stereo not given),IC50,"literature IC50, protein: human p38 kinase, Mitogen-activated protein kinase 14, MAPK14, PDB entry 3fc1",0.01 µM (active)
CCCNc1nc(N)c(C(O)c2cccnc2)s1 (stereo not given),IC50,"literature IC50, protein: Cyclin-dependent kinase 2, PDB entry 3qtq",3.1 µM (active)
CC(C)Nc1nc(N)c(C(O)c2cccnc2)s1 (stereo not given),IC50,"literature IC50, protein: Cyclin-dependent kinase 2, PDB entry 3rk9",0.52 µM (active)
CCCNc1nc(N)c(C(O)c2ccccn2)s1 (stereo not given),IC50,"literature IC50, protein: Cyclin-dependent kinase 2, PDB entry 3s0o",33 µM (active)
CCCNc1nc(N)c(C(O)c2cccc([N+](=O)[O-])c2)s1 (stereo not given),IC50,"literature IC50, protein: Cyclin-dependent kinase 2, PDB entry 3r8v",2.9 µM (active)
CCCNc1nc(N)c(C(O)c2ccncc2)s1 (stereo not given),IC50,"literature IC50, protein: Cyclin-dependent kinase 2, PDB entry 3r8z",49 µM (active)
CCCNc1nc(N)c(C(O)c2ccc3ccccc3c2)s1 (stereo not given),IC50,"literature IC50, protein: Cyclin-dependent kinase 2, PDB entry 3r8u",5 µM (active)
COc1cc2nccc(Oc3ccc4oc(Nc5ccc(Cl)cc5)nc4c3)c2cc1OC,IC50,"literature IC50, protein: ALK tyrosine kinase receptor (C1097S, R1275Q mutation), PDB entry 4fny",0.016 µM (active)
CC(=O)Nc1cccc(-c2ccn([C@@H](Cc3cc[n+]([O-])cc3)c3ccc(OC(F)F)c(OCC4CC4)c3)n2)c1,IC50,"literature IC50, protein: cAMP-specific 3',5'-cyclic phosphodiesterase 4D, PDB entry 3v9b",0.0005 µM (active)
CN1C2=C(NC[C@@H]1CNc1ccc(C(=O)N[C@@H](CCC(=O)N[C@@H](CCC(=O)O)C(=O)O)C(=O)O)cc1)NC(N)=NC2O (stereo not given in full),IC50,"literature IC50, protein: Cyclic AMP-GMP synthase DncV (deletion mutant D-loop), PDB entry 4u0n",1.69 µM (active)
CN1C2C(=NC[C@@H]1CNc1ccc(C(=O)N[C@@H](CCC(=O)N[C@@H](CCC(=O)O)C(=O)O)C(=O)O)cc1)NC(N)=NC2O (stereo not given in full),IC50,"literature IC50, protein: Cyclic AMP-GMP synthase DncV (D193N mutant), PDB entry 4u0m",1.69 µM (active)
same,IC50,"literature IC50, protein: Cyclic AMP-GMP synthase DncV, PDB entry 4u03",1.69 µM (active)
